SMN2 splice enh: increases expression of the SMN2 splice variant; HEK293 SMN2-luciferase splicing reporter, luminescence, 30-36 h; Potency, µM (doses to about 46.1 µM), for the others: at the highest dose activity change, positive = activation, actives largely listed as activators; actives 2.8% (n = 210,000); also: % of control where 0% means no effect; nearly all actives have a fitted effect of over 55% in size
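qHTS luciferase splicing reporter: luminescence rises when SMN2 exon 7 is included in transfected HEK293 cells. Compound exposure lasted 30-36 h at 37C, with 4.5 mM final sodium butyrate as control, followed by a ONE-Glo read.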
FLuc counter: inhibits or activates purified firefly luciferase, miR-21 counter-screen. P08659. purified FLuc, Km substrates, luminescence inhibition. Potency, µM (titrated, usually from 57.5 µM), inactives show at the highest dose activity change, negative = inhibition, most hits filed as inhibitors. actives 6.9% (n = 360,000);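 also: plate controls were vehicle for no effect and reference inhibitor for full effect; nearly all actives have a fitted effect of over 55% in size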
Target sequence (P08659 whole entry, looked up): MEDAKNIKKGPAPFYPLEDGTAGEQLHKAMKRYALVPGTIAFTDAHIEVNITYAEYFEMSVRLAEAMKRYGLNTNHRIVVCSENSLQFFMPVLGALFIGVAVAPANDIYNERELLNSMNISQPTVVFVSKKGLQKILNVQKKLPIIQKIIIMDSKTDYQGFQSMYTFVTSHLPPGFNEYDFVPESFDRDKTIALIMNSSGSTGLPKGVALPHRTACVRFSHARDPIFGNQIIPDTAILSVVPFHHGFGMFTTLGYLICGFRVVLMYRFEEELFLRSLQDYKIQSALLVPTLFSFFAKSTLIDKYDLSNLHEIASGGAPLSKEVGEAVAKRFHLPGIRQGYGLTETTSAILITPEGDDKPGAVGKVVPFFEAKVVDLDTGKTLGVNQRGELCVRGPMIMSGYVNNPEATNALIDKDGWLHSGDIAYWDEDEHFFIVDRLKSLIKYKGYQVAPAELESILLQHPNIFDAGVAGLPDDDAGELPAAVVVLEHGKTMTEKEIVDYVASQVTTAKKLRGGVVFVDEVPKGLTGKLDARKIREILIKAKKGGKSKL
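Purified P. pyralis luciferase (10nM final) with 10uM D-luciferin and 10uM ATP (Km levels) in 50mM Tris acetate pH 7.5, 10mM Mg acetate, 0.01% Tween-20, 0.05% BSA; qHTS 6-point titration, ~60 µM downward; luminescence read.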
ELG1 genotoxic: induces genotoxicity in HEK293T cells with luciferase-tagged ELG1; HEK293T ELG1-luciferase reporter, luminescence, 16 h; AID 504466; Potency, µM (titrated, usually from 46 µM), for inactives: at the top dose activity change, positive = activation, usual class: activators; actives 1.3% (n = 330,000); also: % of control where 0% means no effect; nearly all actives have a fitted effect of over 60% in size
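Cells (2,000/well) expressing the ELG1-luciferase fusion are dosed by pin tool and kept 16 hr at 37 °C, 5% CO2. Signal comes from ONE-Glo luciferase reagent after 30 min at room temperature.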
Rab9 prom act: activates the Rab9 promoter. Huh7 Rab9 promoter-luciferase reporter, luminescence, 24 h. Potency, µM (highest dose often 9.22 µM), inactives show top-dose activation, negative = inhibition, usual class: activators. actives 2.8% (n = 320,000). AID 485297; also: % of control where 0% means no effect; nearly all actives have a fitted effect of over 60% in size
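Cell-based reporter: Huh7 stable for Rab9 promoter-driven luciferase, plated in reduced-serum medium with 10% FBS at 1500 cells/well, compound-treated 24 h at 37 °C, luminescence read after 10 min reagent.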
Luc counter: blocks Kinase-Glo luciferase, a counter-screen artifact; Q27757; Kinase-Glo luciferase, ATP luminescence, 8 min; Potency, µM (highest dose often 38.3 µM), for inactives: at the highest dose activity change, negative = inhibition, usual class: inhibitors; actives 0.28% (n = 200,000); also: % is scaled to controls: 0 for no effect and ±100 for the full control effect; nearly all actives have a fitted effect of over 60% in size
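Kinase-Glo luciferase light output from ATP and luciferin was measured with 10 uM ATP, within the enzyme's linear range. Buffer: 50 mM imidazole pH 7.2, 50 mM KCl, 7 mM MgCl2, 0.01% Tween 20, 0.05% BSA; luminescence read after 8 min at ambient temperature.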
NPC1 prom act: NPC1 promoter activation. actives 2.4% (n = 320,000). Potency, µM (doses to about 9.22 µM), without a hit: at the highest dose activation, hits mostly activators. AID 485313. Huh7 NPC1 promoter luciferase reporter, 24 h; also: % of control where 0% means no effect; nearly all actives have a fitted effect of over 60% in size
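Compounds in DMSO were transferred onto Huh7 NPC1-luciferase reporter cells pre-incubated 2 h; after 24 h at 37 °C, Amplite reagent was dispensed and luminescence recorded 10 min later.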
An asterisk follows results filed as active; ? = inconclusive; · = no result given; [ ] = dose if it differs, or a comment. In the library only some 7.4% were active in any assay of this set; here they are far more common. Calls follow the shape of the dose curve; as a rule, active = well fitted curve in the direction sought with a large enough effect; inconclusive = small, poorly fitted or top-dose-only effect, or another doubt; inactive = no such curve, though single readings can be large; an effect the other way counts as inactive or inconclusive. Potency is read from the fitted curve at half-maximal effect.

SMILES	SMN2 splice enh	FLuc counter	ELG1 genotoxic	Rab9 prom act	Luc counter	NPC1 prom act
O/N=C/c1cc(Br)cc(Br)c1OCc1ccccc1	-20%	4%	1%	-8%	-5%	-8%
Cn1c(Cl)c(C(=O)Nc2ccc(Cl)cc2)c2ccccc21	20%	6µM*	3%	16%	-4%	?
CC1CCC2(CC1)NC(=O)N(Cc1cccc(C(F)(F)F)c1)C2=O (stereo not drawn)	-22%	-4%	-6%	1%	-4%	-1%
COc1ccc(NC(=O)Nc2nc3c(s2)CCCC3)cc1	13µM*	4.8µM*	18%	1.8µM*	1%	4µM*
CCC(=O)Nc1ccc2oc(-c3cccnc3)nc2c1	·	17µM*	?	3.5µM*	·	?
COc1cc(/C=N/Nc2ccccc2[N+](=O)[O-])cc(OC)c1O	8%	?	?	1%	-20%	2%
NC(=O)c1ccc(NC(=O)COC(=O)CNC(=O)c2sc3ccccc3c2Cl)cc1	·	6.7µM*	1%	-9%	·	-2%
Cc1ccc(C(=O)Nc2nc3ccccc3s2)s1	-14%	0.54µM*	?	0.4µM*	13µM*	0.63µM*
Cn1c(N)c(C(=O)CSc2nc(C3CC3)n(-c3ccccc3)n2)c(=O)n(C)c1=O	·	3%	2%	-3%	·	-2%
COc1ccc(-c2nnc(SCC#N)o2)cc1	-10%	-7%	?	1%	-3%	0%
Cc1ccc(C(=O)COC(=O)c2ccccc2N2C(=O)C3C4CCC(C4)C3C2=O)cc1C (stereo not drawn)	-10%	12µM*	-1%	12%	-3%	-3%
COc1cc(C2Nc3cccc4cccc(c34)N2)ccc1O	·	13µM*	-2%	18%	·	?
O=C(NCCc1ccc(Cl)cc1)c1ccc2nccnc2c1	·	11µM*	16%	4µM*	·	2.2µM*
CCc1ccc2oc(-c3ccc(OC)cc3)cc(=Nc3cccc(C(=O)O)c3)c2c1	?	5.4µM*	4.1µM*	3.2µM*	-8%	?
Cc1[nH]n(-c2ccccc2)c(=O)c1CCOC(=O)c1cccc(C(F)(F)F)c1	-13%	5%	1%	3%	-2%	2%
COc1cc(NC(=O)CSc2nc(-c3ccc(C(C)C)cc3)no2)cc(OC)c1	·	2.7µM*	·	·	·	·
CCOCCCNC(=O)NC(CCC(C)C)c1c(-n2cccc2)sc2c1CCN(C)C2 (stereo not drawn)	·	-4%	·	·	·	·
COc1cc(/C=N/NC(=O)c2ccccn2)ccc1OC(=O)c1ccc(Br)cc1	·	-8%	?	24%	·	?
CCCCC1CCC(C(=O)NCC(c2ccco2)N2CCOCC2)CC1 (stereo not drawn)	·	1%	-2%[9.26 µM]	0%	·	-3%
O=C(c1cccc(COc2ccc(Cl)cc2Cl)c1)N1CCN(c2ccccn2)CC1	4µM*	4.8µM*	·	·	0%	·
O=c1nc2c(-c3ccccc3F)n[nH]n2c2ccccc12	22µM*	13µM*	?	4µM*	-19%	?
O=C(/C=C/c1ccccc1)Nc1scc(-c2ccccc2)c1C(=O)O	11µM*	3µM*	12%	1.6µM*	-11%	2.5µM*
CCc1ccc(OCC(=O)Nc2ccncc2)cc1	·	11µM*	-2%	2%	·	0%
CC(C)CN(C(=O)c1cccc(Cl)c1)c1c(N)n(Cc2ccccc2)c(=O)[nH]c1=O	·	-2%	0%	-4%	·	-5%
O=C1c2cccc3c(O)ccc(c23)C(=O)N1c1ccc(Cl)cc1	·	17µM*	6%	0.79µM*	·	3.5µM*
SMILES	SMN2 splice enh	FLuc counter	ELG1 genotoxic	Rab9 prom act	Luc counter	NPC1 prom act
O=C(CSc1nc2ccccc2[nH]1)c1ccccc1F	·	8.5µM*	?	1.6µM*	·	1.4µM*
Clc1c(CSc2nc3ccccc3o2)nc2sccn12	10µM*	9.5µM*	5.8µM*	2µM*	-2%	1.6µM*
O=C(COc1cccc(NC(=O)c2cccs2)c1)c1ccc(F)cc1	-32%	24µM*	-5%	11%	0%	1%
COc1ccc(-c2cn3c(n2)sc2cc(C(=O)Nc4ccc(C)cc4C)ccc23)cc1	·	-1%	·	·	·	·
Cc1ccc(NC(=O)CN(C)S(=O)(=O)c2ccc3c(c2)n(C)c(=O)c(=O)n3C)cc1F	-7%	0%	·	·	·	·
Cc1cccc(C(=O)NC2CCN(CC(=O)Nc3ccc4c(c3)OCO4)CC2)c1	·	4%	1%	-20%	-1%	0%
COCCN(Cc1ccco1)C(=O)Cn1ncc2c(=O)oc3ccccc3c21	·	1%	-6%	3%	·	0%
CC(=O)Nc1cccc(NC(=O)c2ccc(C(=O)Nc3cccc(NC(C)=O)c3)nc2)c1	16%	3.8µM*	11%	17%	-11%	15%
Cc1ccccc1NC(=O)Nc1ccccc1C(N)=O	·	-12%	7%	-2%	2%	-1%
O=c1oc2cc(OCc3ccc(F)cc3F)ccc2cc1-c1ccc2ccccc2n1	-31%	6%	1%	-5%	3%	-6%
CCOC(=O)c1c(S(=O)(=O)N2CCC(C(=O)Nc3cccc(C)n3)CC2)c(C)n(C)c1C	·	-2%	·	·	·	·
Cc1csc2c(N3CCCCC3)ncnc12	·	13µM*	10%	19%	·	?
Cc1cc(C)c(NC(=O)CCCn2c(=O)oc3ccccc32)c(C)c1	·	3%	1%	-1%	·	-3%
CCOc1ccc(C(=O)NC(=S)Nc2cccc(S(=O)(=O)NC3=NCCC3)c2)cc1	0%	12µM*	?	-4%	0%	-20%
O=C(N/N=C\c1ccc(F)cc1)c1ccc(F)cc1	?	19µM*	?	?	-5%	?
COc1ccccc1CNC(=O)Nc1ccc2c(c1)N(C)C(=O)c1ccccc1S2	·	-14%	·	·	·	·
COc1ccccc1C(=O)NCc1ccc(-c2nc3ccccc3s2)cc1	-12%[1.84 µM]	6µM*	18%	?	4%	28%
CC(C)(C)NS(=O)(=O)c1ccc(C(=O)Nc2ccc3c(c2)OCO3)cc1	·	?	16%	5%	·	7%
CC1(C)S[C@@H]2[C@H](NC(=O)C3(N)CCCCC3)C(=O)N2[C@@H]1C(=O)O	-18%[9.22 µM]	·	·	·	-6%[7.66 µM]	·
COc1ccc2[nH]cc(CCO)c2c1	11%	·	·	·	·	·
Cc1cc(N)n(-c2ccc(C)c(C)c2)n1	·	?	?	29%	·	22%
CCOc1ccc(-c2cn3ccccc3n2)cc1[N+](=O)[O-]	7.9µM*	2.7µM*	?	2.2µM*	-11%	3.5µM*
CC(=O)c1ccc(OCc2cc(C(=O)N3CCOCC3)no2)cc1	·	17µM*	?	?	·	?

Bioassay records deposited in PubChem by National Center for Advancing Translational Sciences (NCATS).
